# About 83,000 compounds went through this panel and 20% of them were active in at least one assay; those are over-represented in the sample as a whole.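 Cells were grown in 96-well plates and exposed to the test compound at a single concentration for 48 hours; results are reported as percent growth, with values below 10 considered active.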 Unmarked numbers belong to inactive results. Active and inactive are the calls of the source.
# Key:
# Assay in all cases: NCI-60 one-dose screen, 48 h (100 = growth as untreated, 0 = no growth, -100 = all killed)
# Settings in all cases: 10 µM unless noted
# NCI-H23 lung = tested on: NCI-H23 lung
# NCI-H226 lung = tested on: NCI-H226 lung
# NCI-H322M lung = tested on: NCI-H322M lung
# HOP-62 NSCLC = tested on: HOP-62 NSCLC
# NCI-H460 lung = tested on: NCI-H460 lung
# HOP-92 NSCLC = tested on: HOP-92 NSCLC
# NCI-H522 lung = tested on: NCI-H522 lung
# A549/ATCC NSCLC = tested on: A549/ATCC NSCLC
# 786-0 renal = tested on: 786-0 renal
# COLO 205 colon = tested on: COLO 205 colon
# DU-145 prostate = tested on: DU-145 prostate
# K-562 leukemia = tested on: K-562 leukemia
# MALME-3M melanoma = tested on: MALME-3M melanoma
# MDA-MB-231 breast = tested on: MDA-MB-231 breast
# RXF 393 renal = tested on: RXF 393 renal
# SF-268 CNS = tested on: SF-268 CNS
# SF-295 CNS = tested on: SF-295 CNS
# SF-539 CNS = tested on: SF-539 CNS
# UACC-257 melanoma = tested on: UACC-257 melanoma
# M14 melanoma = tested on: M14 melanoma
SMILES,growth (NCI-H23 lung),growth (NCI-H226 lung),growth (NCI-H322M lung),growth (HOP-62 NSCLC),growth (NCI-H460 lung),growth (HOP-92 NSCLC),growth (NCI-H522 lung),growth (A549/ATCC NSCLC),growth (786-0 renal),growth (COLO 205 colon),growth (DU-145 prostate),growth (K-562 leukemia),growth (MALME-3M melanoma),growth (MDA-MB-231 breast),growth (RXF 393 renal),growth (SF-268 CNS),growth (SF-295 CNS),growth (SF-539 CNS),growth (UACC-257 melanoma),growth (M14 melanoma)
Cc1nc2cc(-c3nn(C(C)C)c4ncnc(N)c34)ccc2o1,-0.166% (active),-20.5% (active),-23.2% (active),-36.3% (active),3.28% (active),-40.4% (active),-11.5% (active),-29.2% (active),-29.5% (active),-24.9% (active),1.98% (active),10.4%,-38.7% (active),-9.12% (active),-54.3% (active),4.35% (active),-53.9% (active),-61.7% (active),-45.3% (active),-7.38% (active)
CC#CC(=O)N1CCC[C@H]1c1nc(-c2ccc(C(=O)Nc3ccccn3)cc2)c2c(N)nccn12,96.4%,80.2%,76.6%,68.9%,90.4%,76.9%,37.1%,48.6%,92.3%,81.6%,89.1%,77.2%,99%,90.3%,93.3%,79.5%,89.9%,95.4%,57.7%,83.1%
CCCCCC(=O)OCc1ccc(Cl)c(Cl)c1,96.2%,100%,96.3%,101%,107%,109%,97.5%,103%,104%,106%,105%,98.8%,90.4%,110%,116%,99.3%,108%,105%,103%,104%
COc1cc2ncnc(Nc3ccc(F)c(Cl)c3)c2cc1NC(=O)/C=C/CN1CCCCC1,-54.1% (active),-83.4% (active),-1.5% (active),-51.9% (active),-69.9% (active),-83.6% (active),-56.9% (active),-76.9% (active),-81.7% (active),-76.6% (active),-42.7% (active),-28.5% (active),-80.7% (active),-68.7% (active),-92.1% (active),-74.5% (active),-55% (active),-89.9% (active),-77% (active),-72% (active)
Nc1nc(N)c2nc(-c3cccc(O)c3)c(-c3cccc(O)c3)nc2n1,82.5%,78.5%,47%,54.1%,92.8%,49.5%,49.3%,75.1%,65.7%,79%,80.8%,28.5%,91.3%,96.5%,70.8%,58.2%,89.8%,81.7%,65.4%,87.5%
COc1cc(OC)c(/C=C/S(=O)(=O)Cc2ccc(OC)c(NCC(=O)O)c2)c(OC)c1,31.9%,61.1%,47.1%,12.6%,1.56% (active),43.9%,-18% (active),9.08% (active),21.9%,-62.1% (active),7.91% (active),8.38% (active),54.6%,39.7%,36.9%,30.3%,15.5%,-17.1% (active),48.7%,12.6%
CC1(O)CC(c2nc(-c3ccc4ccc(-c5ccccc5)nc4c3)c3c(N)nccn23)C1 (stereo not given),33.9%,36.1%,0.394% (active),28.6%,25.2%,-13.2% (active),31.3%,33.5%,43.8%,-22.2% (active),34.1%,36.9%,30.4%,28.7%,2.73% (active),44.1%,46.7%,-2.47% (active),25.7%,42.5%

# From PubChem BioAssay (NCI)
